# Measurements published in the antibiotic and cytotoxicity screens of Wong et al. (2023).
# In all, about 39,000 compounds went through this assay and about 3,300 (8.5%) were called active. The list comes from a sample in which actives are over-represented; it also holds similar structures and randomly drawn compounds.
# Tested on: HepG2
# Assay: cytotoxicity call (relative viability < 0.9)
# Details: 10 µM
row,Structure (SMILES),cytotoxicity call
1,COc1ccc(S(=O)(=O)N[C@H]2CC[C@@H](CC(=O)N3CCN(c4ccccc4)CC3)O[C@H]2CO)cc1,inactive
2,C[C@H]1CCCCO[C@H](CN(C)S(=O)(=O)c2cccs2)[C@@H](C)CN([C@@H](C)CO)C(=O)c2cc(NC(=O)Nc3ccc(C(F)(F)F)cc3)ccc2O1,inactive
3,CO[C@@H]1CN(C)C(=O)c2ccc(NC(=O)Nc3ccc(Cl)cc3)cc2OC[C@H](C)N(C(=O)Nc2c(C)noc2C)C[C@@H]1C,inactive
4,CC(C)C[C@H](N)C(=O)N[C@@H](C)C(=O)O,active
5,C[C@@H]1CCCCO[C@@H](CN(C)CC2CCCCC2)[C@H](C)CN([C@H](C)CO)C(=O)c2cc(NC(=O)NC3CCCCC3)ccc2O1,inactive
6,C[C@@H]1CN([C@@H](C)CO)C(=O)c2cccc(NC(=O)Nc3ccccc3)c2O[C@@H]1CN(C)Cc1ccc(-c2ccccc2)cc1,active
7,COc1ccc(S(=O)(=O)N(C)C[C@H]2Oc3ccc(NS(=O)(=O)c4ccccc4)cc3CC(=O)N([C@H](C)CO)C[C@H]2C)cc1,inactive
8,CC(C)NCC(O)COc1ccc(CC(N)=O)cc1 (configuration not stated),inactive
9,C[C@H](CO)N1C[C@H](C)[C@H](CN(C)C(=O)Nc2ccc(F)cc2)Oc2ccc(NS(C)(=O)=O)cc2C1=O,inactive
10,C[C@@H]1CN([C@H](C)CO)C(=O)c2cc(NC(=O)CCCN(C)C)ccc2O[C@@H](C)CCCCO[C@@H]1CN(C)S(C)(=O)=O,inactive
11,C[C@H](CO)N1C[C@H](C)[C@H](CN(C)C(=O)C2CCOCC2)Oc2ncc(C#Cc3cccc(F)c3)cc2C1=O,inactive
12,Cc1cc(O[C@@H](CCC(F)(F)F)c2ccc(C(=O)NCCC(=O)O)cc2)cc(C)c1-c1ccc(C(C)(C)C)cc1,inactive
13,C[C@H]1CN([C@@H](C)CO)C(=O)Cc2cc(NC(=O)CCC(F)(F)F)ccc2O[C@@H]1CN(C)S(C)(=O)=O,inactive
14,Cc1noc(C)c1S(=O)(=O)Nc1ccc2c(c1)C(=O)N([C@@H](C)CO)C[C@H](C)[C@H](CN(C)C(=O)Nc1ccc(F)cc1)OCCCC[C@H](C)O2,inactive
15,C[C@H](CO)N1C[C@H](C)[C@H](CN(C)Cc2ccc(-c3ccccc3)cc2)Oc2ccc(NC(=O)c3ccncc3)cc2CC1=O,inactive
16,Cc1noc(C)c1NC(=O)Nc1ccc2c(c1)C(=O)N([C@H](C)CO)C[C@H](C)[C@H](CN(C)S(=O)(=O)c1cccs1)OCCCC[C@@H](C)O2,inactive
17,Cc1ccc(S(=O)(=O)Nc2ccc3c(c2)C(=O)N([C@H](C)CO)C[C@H](C)[C@H](CN(C)C(=O)Nc2ccc(F)cc2)OCCCC[C@@H](C)O3)cc1,inactive
18,C[C@@H]1CN([C@H](C)CO)C(=O)c2cc(NC(=O)Nc3cccc4ccccc34)ccc2O[C@@H]1CN(C)Cc1ccc(C(F)(F)F)cc1,inactive

row,Structure (SMILES),cytotoxicity call
1,C[C@H](NC(=O)C[C@H]1C[C@@H]2c3cc(NC(=O)Nc4ccc(C(F)(F)F)cc4)ccc3O[C@@H]2[C@H](CO)O1)c1ccccc1,inactive
2,C[C@@H]1CN([C@@H](C)CO)C(=O)c2cc(NC(=O)Nc3ccc(C(F)(F)F)cc3)ccc2O[C@@H]1CN(C)S(=O)(=O)c1ccc(F)cc1,active
3,C[C@@H]1CN([C@@H](C)CO)C(=O)c2cc(NC(=O)CCCCCC(=O)Nc3ccccc3N)ccc2O[C@H]1CN(C)Cc1ccc(C(F)(F)F)cc1,inactive
4,C[C@H]1CCCCO[C@H](CN(C)C(=O)NC2CCCCC2)[C@@H](C)CN([C@@H](C)CO)C(=O)c2cc(NC(=O)Nc3ccc(C(F)(F)F)cc3)ccc2O1,active
5,Cc1ccc(S(=O)(=O)Nc2ccc3c(c2)C(=O)N([C@H](C)CO)C[C@@H](C)[C@H](CN(C)C(=O)NC2CCCCC2)OCCCC[C@@H](C)O3)cc1,inactive
6,O=C(NC[C@@H](O)CO)c1c(I)c(C(=O)NC[C@@H](O)CO)c(I)c(N(CCO)C(=O)CO)c1I,inactive
7,CCOC(=O)CCCCCC(=O)Nc1ccc2c(c1)C(=O)N([C@H](C)CO)C[C@@H](C)[C@@H](CN(C)C(=O)CCC(F)(F)F)OCCCC[C@H](C)O2,inactive
8,Cc1ccc(S[C@]2(C(=O)NCCCN(C)C)CC(=O)N(Cc3ccccc3C(F)(F)F)[C@@H]2c2ccc(CO)cc2)cc1,inactive
9,COC(=O)c1c(C)cc(OC)cc1O,inactive
10,C[C@@H]1CCCCO[C@@H](CN(C)S(=O)(=O)c2cccs2)[C@H](C)CN([C@@H](C)CO)C(=O)c2cc(NC(=O)NC3CCCCC3)ccc2O1,inactive
11,C[C@@H]1CN([C@@H](C)CO)C(=O)c2cc(C#CCc3ccccc3)cnc2O[C@@H]1CN(C)C(=O)C1CCOCC1,inactive
12,Cc1cc(C(=O)Nc2cccc3c2O[C@H](CN(C)C(=O)Nc2c(C)noc2C)[C@H](C)CN([C@H](C)CO)C3=O)n(C)n1,inactive
13,C[C@@H]1CCCCO[C@H](CN(C)Cc2ccc3c(c2)OCO3)[C@@H](C)CN([C@H](C)CO)C(=O)c2cc(NC(=O)Cc3ccccc3)ccc2O1,inactive
14,Cc1ccc(S(=O)(=O)Nc2ccc3c(c2)C(=O)N([C@@H](C)CO)C[C@@H](C)[C@H](CN(C)C(=O)C2CCCCC2)OCCCC[C@@H](C)O3)cc1,inactive
15,C[C@@H](NC(=O)C[C@@H]1C=C[C@H](NC(=O)CN2CCOCC2)[C@H](CO)O1)c1ccccc1,inactive
16,O=c1ccc(=O)n(CCO)[nH]1,inactive
17,CC(C)C[C@H](N)C(=O)O,inactive
18,COc1ccc(S(=O)(=O)Nc2ccc3c(c2)CC(=O)N([C@H](C)CO)C[C@@H](C)[C@@H](CN(C)Cc2ccc(Cl)c(Cl)c2)O3)cc1,active
